Results filed as inconclusive are left out. Calls of active or inactive are those of the source. Calls come from the whole dose curve; as a rule, active = well fitted curve in the direction sought with a large enough effect; inconclusive = small, poorly fitted or top-dose-only effect, or another doubt; inactive = no such curve, though single readings can be large; an effect the other way counts as inactive or inconclusive.

Assay [1] deals with N-terminal Xaa-Pro-Lys N-methyltransferase 1 (Homo sapiens) (UniProt Q9BV86). Description: qHTS Assay for Inhibitors of N-terminal methyltransferase 1 (NTMT1): LOPAC validation of the NTMT1 SAHH-coupled ThioGlo3 Assay (AID 1347143).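 Note: SAH from peptide methylation measured as thiol fluorescence via SAHH coupling and ThioGlo3; nearly all actives have a fitted effect of over 70% in size.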 In short, it runs like this: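 Steps: dispense 125nM NTMT1; pin-transfer test compounds at several concentrations, with 1uM RCC1-6 peptide as control; incubate 1 min; start with reagent holding 100uM SAM, 10uM SAHH, 15uM ThioGlo3; read at 0 and 30 min.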

Assay [2] relates to Zika virus NS2B-NS3 protease (unlinked). Description: Optimization of GU AMC qHTS for Zika virus inhibitors: Unlinked NS2B-NS3 protease assay (AID 1347151). Note: series mostly up to about 52 µM; nearly all actives have a fitted effect of over 80% in size. In short, it runs like this: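 Noncovalent NS2B hydrophilic domain–NS3 protease complex (25 nM final) in 10 mM Tris-HCl pH 8.0, 0.01% Tween 20; AMC substrate, room temperature 15 min (~20% conversion); fluorescence change normalized, 4-parameter Hill fit.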
In general terms: qHTS replaces the single test concentration by a dilution series.

A short description of assay [3]: qHTS of pediatric cancer cell lines to identify multiple opportunities for drug repurposing: Confirmatory screen for DAOY cells (AID 1347114). Note: nearly all actives have a fitted effect of over 65% in size. In short, it runs like this:
(§1)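 Viability measured as metabolically active cells via CellTiter-Glo luminescence following 48 hours of compound exposure, 11-point dilutions in confirmatory testing. 500-1,000 cells/well plated 5 hours before dosing; controls were DMSO and 2.3 µM bortezomib.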

Assay [4] can be described thus: qHTS of pediatric cancer cell lines to identify multiple opportunities for drug repurposing: Confirmatory screen for SJ-GBM2 cells (AID 1347116). Note: nearly all actives have a fitted effect of over 60% in size. The following applies: outcome: dose series up to 45.9 µM. In short, it runs like this: as §1
A short description of assay [5]: qHTS of pediatric cancer cell lines to identify multiple opportunities for drug repurposing: Confirmatory screen for BT-37 cells (AID 1347117). Note: nearly all actives have a fitted effect of over 55% in size. In short, it runs like this: (§2)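 Viability after 48 h compound treatment at 37C, 500-1,000 cells/well, read as ATP luminescence with CellTiter-Glo. Primary screens used 11-point (MIPE, 0.78 nM-46 µM) or 8-point (NPC, 0.59 nM-46 µM) final concentrations; follow-up screens used 11-point dilutions.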

The nature of assay [6]: qHTS of pediatric cancer cell lines to identify multiple opportunities for drug repurposing: Confirmatory screen for control Hh wild type fibroblast cells (AID 1347121). Note: nearly all actives have a fitted effect of over 70% in size. The procedure, abridged: as §2
Assay [7] can be described thus: qHTS of pediatric cancer cell lines to identify multiple opportunities for drug repurposing: Confirmatory screen for U-2 OS cells (AID 1347122). Note: nearly all actives have a fitted effect of over 65% in size. The procedure, abridged: as §2
A short description of assay [8]: qHTS of pediatric cancer cell lines to identify multiple opportunities for drug repurposing: Confirmatory screen for Rh41 cells (AID 1347123).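 Note: 48 h compound exposure; nearly all actives have a fitted effect of over 60% in size.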 Note: potency is the fitted concentration of half-maximal effect. In short, it runs like this: as §2
Assay [9] in a line: qHTS of pediatric cancer cell lines to identify multiple opportunities for drug repurposing: Confirmatory screen for RD cells (AID 1347124).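 Note: cells exposed to compound for 48 h before viability readout; nearly all actives have a fitted effect of over 65% in size.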 The procedure, abridged:
as §2

Assay [10] can be described thus: qHTS of pediatric cancer cell lines to identify multiple opportunities for drug repurposing: Confirmatory screen for Rh18 cells (AID 1347125). Note: nearly all actives have a fitted effect of over 55% in size. The procedure, abridged: as §2
Assay [11] is described as follows: qHTS of pediatric cancer cell lines to identify multiple opportunities for drug repurposing: Confirmatory screen for Rh30 cells (AID 1347126). Note: nearly all actives have a fitted effect of over 55% in size. Note: potency is the fitted concentration of half-maximal effect. In short, it runs like this:
as §2

The nature of assay [12]: qHTS of pediatric cancer cell lines to identify multiple opportunities for drug repurposing: Confirmatory screen for Saos-2 cells (AID 1347127). Note: nearly all actives have a fitted effect of over 60% in size. The procedure, abridged:
as §2

A short description of assay [13]: qHTS of pediatric cancer cell lines to identify multiple opportunities for drug repurposing: Confirmatory screen for OHS-50 cells (AID 1347128).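 Note: compound exposure lasted 48 h at 37 degrees C; nearly all actives have a fitted effect of over 55% in size.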 The procedure, abridged: as §2
Assay [14] can be described thus: qHTS of pediatric cancer cell lines to identify multiple opportunities for drug repurposing: Confirmatory screen for SK-N-SH cells (AID 1347129).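 Note: cells exposed to compound for 48 h before viability read; nearly all actives have a fitted effect of over 60% in size.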 The procedure, abridged: as §2
Assay [15] deals with Zika virus NS2B-NS3 protease (linked construct). Description: Confirmatory screen NINDS AMC qHTS for Zika virus inhibitors (AID 1347152). Note: potency is the fitted concentration of half-maximal effect; nearly all actives have a fitted effect of over 70% in size. The following applies: Purified linked NS2B-NS3, AMC substrate fluorescence. In short, it runs like this: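 Linked NS2B-NS3 protease, 1 nM, in 10 mM Tris-HCl pH 8.0, 0.01% Tween 20; compounds preincubated 15 min at room temperature. Nle-KRR-AMC 10 microM (Km 18.3 µM); 15-min fluorescence change (340/450 nm) fitted to 4-parameter Hill.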

In assay [16] the test system is Zika virus NS2B-NS3 protease (unlinked complex). As to the kind of experiment: Confirmatory screen GU AMC qHTS for Zika virus inhibitors (AID 1347153).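 Note: enzyme at 25 nM with substrate at 10 µM below its Km of 18.3 µM; potency is the fitted concentration of half-maximal effect; nearly all actives have a fitted effect of over 70% in size.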 The following applies: Recombinant NS2B-NS3 protease, AMC substrate fluorescence. The procedure, abridged:
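Noncovalent NS2B hydrophilic domain/NS3 protease complex (25 nM) in 10 mM Tris-HCl pH 8.0, 0.01% Tween 20 was preincubated 15 min at room temperature with compounds. Then 10 µM AMC substrate (Km 18.3 µM) was added; fluorescence was read over 15 min and fitted to a 4-parameter Hill equation.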

The nature of assay [17]: qHTS of pediatric cancer cell lines to identify multiple opportunities for drug repurposing: Confirmatory screen for NB-EBc1 cells (AID 1347115).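 Note: cells exposed to compound for 48 h before the viability read; nearly all actives have a fitted effect of over 45% in size.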 Note: potency is the fitted concentration of half-maximal effect. The procedure, abridged: as §2
Assay [18] can be described thus: qHTS of pediatric cancer cell lines to identify multiple opportunities for drug repurposing: Confirmatory screen for MG 63 (6-TG R) cells (AID 1347119). Note: nearly all actives have a fitted effect of over 55% in size. In short, it runs like this: as §2
The target in assay [19] is Furin (Homo sapiens) (UniProt P09958). Description: Furin counterscreen qHTS for Zika virus inhibitors (AID 1347149). Note: nearly all actives have a fitted effect of over 70% in size. Note: potency is the fitted concentration of half-maximal effect. In short, it runs like this:
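Counterscreen measures cleavage of 2 microM BOC-RVRR-AMC, below its ~15 microM Km, by 5 nM full-length human furin at pH 7.0 after a 15-min compound preincubation. Inhibition derives from the 15-min fluorescence increase at 37C.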
(In general: The purpose of a counterscreen is to sort out artefacts and off-target activity.)

Chain of N-terminal Xaa-Pro-Lys N-methyltransferase 1 (Homo sapiens) (Q9BV86 whole entry, looked up): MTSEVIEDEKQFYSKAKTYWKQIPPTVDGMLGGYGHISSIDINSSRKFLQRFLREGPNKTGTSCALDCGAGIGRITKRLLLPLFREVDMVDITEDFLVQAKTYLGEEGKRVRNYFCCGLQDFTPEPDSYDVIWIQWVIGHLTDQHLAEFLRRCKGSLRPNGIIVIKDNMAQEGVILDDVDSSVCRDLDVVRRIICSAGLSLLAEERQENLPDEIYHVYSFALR
Chain of Furin (Homo sapiens) (P09958 whole entry, looked up): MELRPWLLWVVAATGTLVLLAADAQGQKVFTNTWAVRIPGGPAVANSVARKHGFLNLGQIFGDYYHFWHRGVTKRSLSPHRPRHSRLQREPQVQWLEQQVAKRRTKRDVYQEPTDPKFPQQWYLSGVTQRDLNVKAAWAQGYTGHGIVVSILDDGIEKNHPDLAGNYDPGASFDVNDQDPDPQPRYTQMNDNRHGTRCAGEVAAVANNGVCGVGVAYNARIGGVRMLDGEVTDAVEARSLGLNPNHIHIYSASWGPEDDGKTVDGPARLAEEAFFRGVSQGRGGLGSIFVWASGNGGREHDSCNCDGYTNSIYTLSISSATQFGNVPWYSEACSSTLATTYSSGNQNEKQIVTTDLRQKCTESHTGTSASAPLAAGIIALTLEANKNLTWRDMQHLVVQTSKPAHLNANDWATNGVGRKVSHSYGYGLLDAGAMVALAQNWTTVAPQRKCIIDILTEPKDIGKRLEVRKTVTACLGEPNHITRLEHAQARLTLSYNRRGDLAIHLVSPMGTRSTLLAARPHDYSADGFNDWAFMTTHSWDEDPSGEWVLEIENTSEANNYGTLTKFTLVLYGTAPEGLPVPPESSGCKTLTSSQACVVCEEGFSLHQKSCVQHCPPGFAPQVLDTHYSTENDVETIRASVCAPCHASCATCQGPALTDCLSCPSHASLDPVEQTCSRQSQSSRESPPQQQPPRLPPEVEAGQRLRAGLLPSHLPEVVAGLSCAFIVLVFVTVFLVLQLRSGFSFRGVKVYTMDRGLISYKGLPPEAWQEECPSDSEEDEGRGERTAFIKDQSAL

Turning to `O=C(CCCN1CCC2(CC1)C(=O)NCN2c1ccccc1)c1ccc(F)cc1`, the molecule was classed as inactive in assay [1].
With `CN1C(=O)CCS(=O)(=O)C1c1ccc(Cl)cc1` (stereo unspecified), the call in assay [1] and in assay [2] was inactive.
As for `O=C(N/N=C/c1ccc([N+](=O)[O-])o1)c1cc([N+](=O)[O-])cc([N+](=O)[O-])c1O`, the Potency entry in assay [3], in assay [5], in assay [7], in assay [8], in assay [10] and in assay [11] was “inactive” each time. In addition, the Potency result in assay [12], in assay [13] and in assay [14] was “inactive” throughout. The result in assay [4], in assay [6] and in [9] was inactive.
Take `C=C(C)[C@H]1CN[C@H](C(=O)O)[C@H]1CC(=O)O`: the outcome in assay [1] and in [2] was inactive.
On to `O=c1c(C2CC(c3ccc(-c4ccc(Br)cc4)cc3)Cc3ccccc32)c(O)sc2ccccc12` (stereo unspecified), for which the values for the Potency in assay [15] and in assay [16] were 19.2 µM (active) and 12.1 µM (active), respectively.
In the case of `CCOP(=S)(OCC)Oc1ccc2c(C)c(Cl)c(=O)oc2c1`, the Potency entry in [3], in [17], in [7], in assay [8], in assay [10] and in assay [11] was “inactive” each time. Further, the Potency entry in [12], in assay [13] and in [14] was “inactive” throughout. Further, the result in [4], in assay [18] and in [9] was inactive.
For `CCCN(CCC)C(=O)Cc1c(-c2ccc(Cl)cc2)nc2ccc(Cl)cn12`, the Potency result in assay [17], in assay [5], in assay [10], in assay [12], in assay [13] and in assay [14] was “inactive” throughout. Besides, the molecule was classed as inactive in assay [4], in assay [18], in [6] and in [9]. The results for the Potency in [8] and in [11] were 18.5 µM (active) and 7.37 µM (active), respectively.
On to `O=C(Nc1ccc(Br)cc1)c1cc(Br)cc(Br)c1O`, for which the Potency in assay [19] was 27.1 µM (active); in assay [15], 19.2 µM (active); in [16], 21.5 µM (active).
With `O=c1oc2ccccc2c(O)c1Cc1c(O)c2ccccc2oc1=O`, the Potency entry in assay [19] is “inactive”.
Consider `C[C@]12CC[C@@H]3c4ccc(OC(=O)N(CCCl)CCCl)cc4CC[C@H]3[C@@H]1CC[C@@H]2O`, for which the Potency in [15] is 21.5 µM (active).
As to `O=C(O)CCCc1ccc(N(CCCl)CCCl)cc1`, the Potency entry in assay [3], in [7], in [8], in assay [10], in assay [11] and in assay [13] was “inactive” each time. Further, the Potency result in assay [14] was “inactive”. Also, the Potency in assay [17] is 9.27 µM (active). Also, the molecule was called inactive in assay [9].
Regarding `O=C1OC(c2ccc(O)c(S(=O)(=O)O)c2)(c2ccc(O)c(S(=O)(=O)O)c2)c2c(Br)c(Br)c(Br)c(Br)c21`, the Potency entry in assay [19] is “inactive”.
As to `CC(C)(C)NCC(O)c1ccccc1Cl` (stereo unspecified), the molecule was classed as inactive in [1] and in assay [2].
`C[C@]12CCC(=O)C=C1CC[C@@H]1[C@@H]2CC[C@@]2(C)[C@H]1CC[C@]2(C)O`: the Potency result in [17], in assay [5], in assay [10], in [11], in assay [12] and in assay [13] was “inactive” in each case. In addition, the Potency result in [14] is “inactive”. For the same molecule, the outcome in [4], in [6] and in assay [9] was inactive. Besides, the Potency in [8] is 18.5 µM (active).

For the origin of these results see PubChem BioAssay (NCATS).
